From PubChem BioAssay (NCI) come the findings set out here.

Structures are written as SMILES. The panel holds about 79,000 compounds, 15% with a hit somewhere; the sample as a whole holds those more often. Activity calls are given as the source filed them. Cut-off read from the data, not from the text of the source: active = growth inhibition above about 70%; inactive = the rest.

A short description of one test: NCI Yeast Anticancer Drug Screen. Data for the bub3 strain (AID 167). Particulars: S. cerevisiae bub3 mutant strain, at 50.0 µM, hits give high values. A digest of the protocol:
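Compounds were applied to a genetically altered yeast strain carrying a cell-cycle control defect. Growth inhibition was scored against vehicle-treated controls.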
Turning to `CCOC(=O)c1cc2c(cn1)[nH]c1ccccc12`, the growth inhibition is 26.9% (inactive).

Consider `Nc1nc(-c2cccc(S(=O)(=O)F)c2)cs1`, for which the growth inhibition is 51.1% (inactive).

With `Cc1c(Cl)cc([N+](=O)[O-])c(O)c1[N+](=O)[O-]`, the growth inhibition was 26.1% (inactive).

`c1cc(C2N3CCCN2CC3)ccn1` (stereo not drawn): the growth inhibition is -2.35% (inactive).

With `C/C=C/CC1(CC)C(=O)NC(=S)NC1=O`, the growth inhibition is 2.35% (inactive).

In the case of `N#CCCc1ccccc1`, the growth inhibition was -1.1% (inactive).

Regarding `CCN(CC)CCN(CC)CC.CCN(CC)CCN(CC)CC.[Cu+2].[Cu+2].[O-][Cl+3]([O-])([O-])[O-].[OH3+].[OH3+]`, the growth inhibition was 12.6% (inactive).

Regarding `c1ccc(CC[N+]23CC[N+](CCc4ccccc4)(CC2)C3)cc1`, the growth inhibition was 4.5% (inactive).

As for `CCOC(OCC)c1ccc2c(c1)OCO2`, the growth inhibition is -0.05% (inactive).

`CCN(CC)CCn1c(=O)c2ccccc2n(CCN(CC)CC)c1=O`: the growth inhibition was 12.7% (inactive).

Consider `Cn1cnc([N+](=O)[O-])c1[Se]c1nc(N)nc2nc[nH]c12`, for which the growth inhibition was -7.65% (inactive).

Take `CCC1(C/C=C/Cl)C(=O)NC(=O)NC1=O`: the growth inhibition is 6.45% (inactive).

Regarding `O=C1C(NCC(O)CO)=C(N2CC2)C(=O)C(NCC(O)CO)=C1N1CC1` (stereo not drawn), the growth inhibition is 8.8% (inactive).

Turning to `CC[C@@H](C)C(=O)O[C@H]1[C@H](O)[C@H]2[C@@H](CN3C[C@@H](C)CC[C@H]3[C@@]2(C)O)[C@@H]2C[C@]34O[C@@]5(O)[C@@H](OC(=O)[C@](C)(O)[C@@H](C)O)CC[C@@]3(C)[C@@H]5[C@@H](OC(C)=O)[C@@H](OC(C)=O)[C@H]4[C@@]21O`, the growth inhibition was 4.9% (inactive).

For `O[C@H]1[C@H](O)[C@@H](O)CN2CC[C@H](O)[C@H]12`, the growth inhibition is -9.05% (inactive).

With `CCCn1cc2c3c(cccc31)[C@H]1C[C@@H](C)CN(C)[C@@H]1C2`, the growth inhibition was 44% (inactive).

Turning to `CCCCCCCC(N)CC(=O)O` (stereo not drawn), the growth inhibition was -36.6% (inactive).

`CC1=C(C)CN(CCc2c[nH]c3ccccc23)C(C#N)C1` (stereo not drawn): the growth inhibition was 11.9% (inactive).

For the molecule `NC(Cc1ccc(Cl)cc1)c1nn[nH]n1` (stereo not drawn), the growth inhibition was 1.2% (inactive).

On to `O=[N+]([O-])c1ccc(/C=C/C=C/C=C/C=C/c2ccc(S(=O)(=O)F)cc2Cl)c(Cl)c1`, for which the growth inhibition is -10.3% (inactive).

`O=[C-]/C=C/c1ccccc1.[C-]#[O+].[C-]#[O+].[Fe+2].[c-]1ccccc1`: the growth inhibition was -7.1% (inactive).

As for `O=C(O)C1CCCN1[N+](=O)[O-]` (stereo not drawn), the growth inhibition is -5.55% (inactive).

In the case of `O=S(=O)(O)O.[In]`, the growth inhibition was 26.5% (inactive).

For the molecule `O=C(O)C(F)(F)F.O=C(O)C(F)(F)F.[C-]#[O+].[Ru].c1ccc([PH+](c2ccccc2)c2ccccc2)cc1.c1ccc([PH+](c2ccccc2)c2ccccc2)cc1`, the growth inhibition was -14.9% (inactive).

In the case of `[CH3][Sn]([CH3])([Br])[CH2]CCBr`, the growth inhibition was 95% (active).

In the case of `COCC(C)OC(=O)Cc1ccccc1` (stereo not drawn), the growth inhibition was -49.1% (inactive).

Turning to `C1=C[N-]c2c3c(ccc2=C1)=CC=C[N-]3.C1=C[N-]c2c3c(ccc2=C1)=CC=C[N-]3.C1=C[N-]c2c3c(ccc2=C1)=CC=C[N-]3.[Co+3].[O-][Cl+3]([O-])([O-])O`, the growth inhibition was -1.15% (inactive).

Take `Cc1cc(C(C)(C)C)ccc1O`: the growth inhibition is 28.2% (inactive).

Turning to `CCCCCC(=O)C[n+]1ccccc1` (tested in a mixture with another compound), the growth inhibition was 24.4% (inactive).

On to `CCOP(=O)(OCC)OP(=O)(OCC)OCC`, for which the growth inhibition is -49.4% (inactive).

Turning to `C1CC[N+]2=C(C1)OCCC2`, the growth inhibition is -1.9% (inactive).

On to `[C-]#[O+].[C-]#[O+].[C-]#[O+].[C-]#[O+].[C-]#[O+].[C-]#[O+].[Fe].[Fe].c1ccc([P-]c2ccccc2[P-]c2ccccc2)cc1` (stereo not drawn), for which the growth inhibition is 12.6% (inactive).

`[Cl][Hg][c]1ccccc1N=Nc1ccccc1`: the growth inhibition is 98% (active).

`COc1ccc2c(c1O)[C@@]13CCCC=C1[C@@H](C2)[N+](C)(C)CC3`: the growth inhibition was -1.35% (inactive).

On to `COc1ccc(O)c2c(=O)c3c(OC)cc4c(c3oc12)[C@@H]1C=CO[C@@H]1O4`, for which the growth inhibition was -9.65% (inactive).

Regarding `C/C=C\C(C)=C/C(C)C(=O)CC(O)CC1CC(=O)NC(=O)C1` (stereo not drawn), the growth inhibition is 7.85% (inactive).

`O=C(O)c1ccccc1N(CCO)CCCl`: the growth inhibition was -14% (inactive).

Regarding `O=C(Cc1ccccc1)OCC1CCCO1` (stereo not drawn), the growth inhibition was -17.8% (inactive).

As for `CC(Oc1ccc(-c2ccccc2)cc1)C(=O)O` (stereo not drawn), the growth inhibition is -13.1% (inactive).

A further test in a line: NCI Yeast Anticancer Drug Screen. Data for the mlh1 rad18 strain (AID 175). The note with it: S. cerevisiae mlh1 rad18 strain growth inhibition; at 50.0 µM; hits give high values. A digest of the protocol:
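Read-out is yeast growth inhibition, calculated against vehicle-only controls. The compound was applied to a strain engineered with DNA damage repair alterations.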
For `CCOC(=O)c1cc2c(cn1)[nH]c1ccccc12`, the growth inhibition is 16.8% (inactive).

Consider `Nc1nc(-c2cccc(S(=O)(=O)F)c2)cs1`, for which the growth inhibition was 34.6% (inactive).

For the molecule `Cc1c(Cl)cc([N+](=O)[O-])c(O)c1[N+](=O)[O-]`, the growth inhibition was 7.85% (inactive).

On to `c1cc(C2N3CCCN2CC3)ccn1` (stereo not drawn), for which the growth inhibition is -15.2% (inactive).

With `C/C=C/CC1(CC)C(=O)NC(=S)NC1=O`, the growth inhibition is 13.6% (inactive).

Take `N#CCCc1ccccc1`: the growth inhibition was 0.65% (inactive).

Take `CCN(CC)CCN(CC)CC.CCN(CC)CCN(CC)CC.[Cu+2].[Cu+2].[O-][Cl+3]([O-])([O-])[O-].[OH3+].[OH3+]`: the growth inhibition is 15.7% (inactive).

With `c1ccc(CC[N+]23CC[N+](CCc4ccccc4)(CC2)C3)cc1`, the growth inhibition was 16% (inactive).

As for `CCOC(OCC)c1ccc2c(c1)OCO2`, the growth inhibition was 11.8% (inactive).

Consider `CCN(CC)CCn1c(=O)c2ccccc2n(CCN(CC)CC)c1=O`, for which the growth inhibition was 10.4% (inactive).

On to `Cn1cnc([N+](=O)[O-])c1[Se]c1nc(N)nc2nc[nH]c12`, for which the growth inhibition is -17.9% (inactive).

For `CCC1(C/C=C/Cl)C(=O)NC(=O)NC1=O`, the growth inhibition was -29.1% (inactive).

Regarding `O=C1C(NCC(O)CO)=C(N2CC2)C(=O)C(NCC(O)CO)=C1N1CC1` (stereo not drawn), the growth inhibition was 25.6% (inactive).

As to `CC[C@@H](C)C(=O)O[C@H]1[C@H](O)[C@H]2[C@@H](CN3C[C@@H](C)CC[C@H]3[C@@]2(C)O)[C@@H]2C[C@]34O[C@@]5(O)[C@@H](OC(=O)[C@](C)(O)[C@@H](C)O)CC[C@@]3(C)[C@@H]5[C@@H](OC(C)=O)[C@@H](OC(C)=O)[C@H]4[C@@]21O`, the growth inhibition was 25.5% (inactive).

As for `O[C@H]1[C@H](O)[C@@H](O)CN2CC[C@H](O)[C@H]12`, the growth inhibition was -24.6% (inactive).

Turning to `CCCn1cc2c3c(cccc31)[C@H]1C[C@@H](C)CN(C)[C@@H]1C2`, the growth inhibition was 36.5% (inactive).

Consider `CCCCCCCC(N)CC(=O)O` (stereo not drawn), for which the growth inhibition was -8.05% (inactive).

As for `CC1=C(C)CN(CCc2c[nH]c3ccccc23)C(C#N)C1` (stereo not drawn), the growth inhibition is 12.5% (inactive).

Take `NC(Cc1ccc(Cl)cc1)c1nn[nH]n1` (stereo not drawn): the growth inhibition was -7.7% (inactive).

On to `O=[N+]([O-])c1ccc(/C=C/C=C/C=C/C=C/c2ccc(S(=O)(=O)F)cc2Cl)c(Cl)c1`, for which the growth inhibition was -1.2% (inactive).

`O=[C-]/C=C/c1ccccc1.[C-]#[O+].[C-]#[O+].[Fe+2].[c-]1ccccc1`: the growth inhibition was 7.15% (inactive).

In the case of `O=C(O)C1CCCN1[N+](=O)[O-]` (stereo not drawn), the growth inhibition is -8.15% (inactive).

As to `O=S(=O)(O)O.[In]`, the growth inhibition was 15.1% (inactive).

With `O=C(O)C(F)(F)F.O=C(O)C(F)(F)F.[C-]#[O+].[Ru].c1ccc([PH+](c2ccccc2)c2ccccc2)cc1.c1ccc([PH+](c2ccccc2)c2ccccc2)cc1`, the growth inhibition is 14.3% (inactive).

`[CH3][Sn]([CH3])([Br])[CH2]CCBr`: the growth inhibition was 96.5% (active).

Regarding `COCC(C)OC(=O)Cc1ccccc1` (stereo not drawn), the growth inhibition is -31.1% (inactive).

For the molecule `C1=C[N-]c2c3c(ccc2=C1)=CC=C[N-]3.C1=C[N-]c2c3c(ccc2=C1)=CC=C[N-]3.C1=C[N-]c2c3c(ccc2=C1)=CC=C[N-]3.[Co+3].[O-][Cl+3]([O-])([O-])O`, the growth inhibition was 8.2% (inactive).

Turning to `Cc1cc(C(C)(C)C)ccc1O`, the growth inhibition was 22% (inactive).

Take `CCCCCC(=O)C[n+]1ccccc1` (tested in a mixture with another compound): the growth inhibition was -9.15% (inactive).

Regarding `CCOP(=O)(OCC)OP(=O)(OCC)OCC`, the growth inhibition is -13.4% (inactive).

Turning to `C1CC[N+]2=C(C1)OCCC2`, the growth inhibition is 4.25% (inactive).

For the molecule `[C-]#[O+].[C-]#[O+].[C-]#[O+].[C-]#[O+].[C-]#[O+].[C-]#[O+].[Fe].[Fe].c1ccc([P-]c2ccccc2[P-]c2ccccc2)cc1` (stereo not drawn), the growth inhibition is 18.7% (inactive).

`[Cl][Hg][c]1ccccc1N=Nc1ccccc1`: the growth inhibition is 94.5% (active).

For `COc1ccc2c(c1O)[C@@]13CCCC=C1[C@@H](C2)[N+](C)(C)CC3`, the growth inhibition is -29.6% (inactive).

For `COc1ccc(O)c2c(=O)c3c(OC)cc4c(c3oc12)[C@@H]1C=CO[C@@H]1O4`, the growth inhibition is 9.2% (inactive).

Turning to `C/C=C\C(C)=C/C(C)C(=O)CC(O)CC1CC(=O)NC(=O)C1` (stereo not drawn), the growth inhibition is 13.3% (inactive).

On to `O=C(O)c1ccccc1N(CCO)CCCl`, for which the growth inhibition was -22.8% (inactive).

Consider `O=C(Cc1ccccc1)OCC1CCCO1` (stereo not drawn), for which the growth inhibition is 10.5% (inactive).

Turning to `CC(Oc1ccc(-c2ccccc2)cc1)C(=O)O` (stereo not drawn), the growth inhibition is -23.4% (inactive).
